“And” between values parts separate entries of the source, which are not always exact repeats. Identical values can stand only once. Compounds without any hit were thinned out: in the full panel of roughly 83,000, 20% have a hit.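 Assay: single dose, 48 h. Readout: percent growth (0 = no net growth; negative = cell death). Active: <10.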 The source made the active and inactive calls.

The test relates to TK-10 renal. The experiment in a line: NCI-60 one-dose screen, 48 h (100 = growth as untreated, 0 = no growth, -100 = all killed). Particulars: 10 µM unless noted.
As for `Cc1ccc(NC(=S)C#N)c(C)c1`, the growth is 93.1% [100 µM] (inactive) and 43.3% [100 µM] (inactive).
With `COc1cc2c(cc1-c1coc3cc(OCC=C(C)C)ccc3c1=O)OCO2`, the growth was 5.74% [100 µM] (active) and 19.4% [100 µM] (inactive).
`Cc1ccc(/C=N/Nc2ccc3ccccc3n2)s1`: the growth is 50.5% [100 µM] (inactive) and 7.78% [100 µM] (active).
As for `CCCCOC(=O)C1CN2C(=NC1(C(F)(F)F)C(F)(F)F)Sc1ccccc12` (stereo not given), the growth was 33.3% [100 µM] (inactive) and 71.4% [100 µM] (inactive).
Regarding `COc1cc(Nc2ccc3c(c2)CCC3)nc(OC)n1`, the growth is 53.3% [100 µM] (inactive) and -39.4% [100 µM] (active).
As for `CC(O)c1cc2c(s1)C(=O)c1ccsc1C2=O` (stereo not given), the growth was -46.9% [100 µM] (active) and -98.9% [100 µM] (active).
For the compound `CC(C)(C)c1cc(C2COC(=O)COCC(=O)OCCOCCOCCO2)cc(C(C)(C)C)c1O` (stereo not given), the growth was -74.5% [100 µM] (active) and -100% [100 µM] (active).
For `CC(C)=CCC/C(C)=C/CC/C(C)=C/CC/C(C)=C/C=C/C=C(\C)CC/C=C(\C)CC/C=C(\C)CCC=C(C)C`, the growth is 106% [100 µM] (inactive) and -87% [100 µM] (active).
Take `Nc1cc2c3c(cccc3c1)C(=O)N(c1ccc(OCCN3CCCC3)cc1)C2=O`: the growth was 33.8% [100 µM] (inactive) and -100% [100 µM] (active).
As to `CC(C)C1OC23CCCCC2C(C#N)(C#N)C1(C#N)C(=N)O3` (stereo not given), the growth was 39.7% [100 µM] (inactive).
With `COC(=O)C(=O)C(C(=O)C(=O)Nc1ccccc1C(=O)OC)c1nc2ccc(C(=O)c3ccccc3)cc2[nH]c1=O` (stereo not given) the figure was 82.4% [100 µM] (inactive) and 16.6% [100 µM] (inactive); with `CC(C)(C)O/N=C/c1cc(NC(=S)c2ccsc2)ccc1Cl`, -90.2% [100 µM] (active) and -20.8% [100 µM] (active); with `C/C(Cl)=N/OC(=O)Nc1ccc(S(N)(=O)=O)c(C)c1`, -100% [100 µM] (active).
As for `CCOC(=O)c1nc2cc(C(F)(F)F)ccc2nc1Nc1ccc(F)cc1`, the growth was 42.7% [100 µM] (inactive) and 3.59% [100 µM] (active).
On to `COc1ccc2c3c(c(=O)n(C)c2c1OC)C=CC(C)(C)O3`, for which the growth is 8.86% [100 µM] (active) and 15% [100 µM] (inactive).
Then `CC1OC(OC2C(O[C@H]3CC[C@@]4(C)C(=CC[C@H]5[C@@H]6C[C@@H]7O[C@]8(CC[C@H](C)CN8)[C@@H](C)[C@@H]7[C@@]6(C)CC[C@@H]54)C3)OC(CO)C(O)C2OC2OC(CO)C(O)C(O)C2O)C(O)C(O)C1O` (stereo not given in full), with 95.2% [100 µM] (inactive) and -95% [100 µM] (active).
Consider `O=C(CCc1ccccc1)On1c(-c2ccccc2)nc2ccccc2c1=S`, for which the growth is 9.44% [100 µM] (active) and -36.2% [100 µM] (active).
Consider `CC(=O)Nc1c(C)cc2c(nc3n2CCC3OC(C)=O)c1[N+](=O)[O-]` (stereo not given), for which the growth is 120% [100 µM] (inactive) and 104% [100 µM] (inactive).
Then `CC(=O)O[C@@H]1C[C@@]2(C)[C@@H]3CC=C4[C@@H](C[C@H](O)C(=O)C4(C)C)[C@]3(C)C(=O)C[C@]2(C)[C@H]1[C@@](C)(O)C(=O)/C=C/C(C)(C)OC(C)=O`, with -62% [100 µM] (active) and -91% [100 µM] (active).
With `N#Cc1c(=N)cc2c3ccccc3oc3c(C#N)c(N)[nH]c1c32` the figure was 47.1% [100 µM] (inactive) and 2.25% [100 µM] (active).

(Values after PubChem BioAssay (NCI).)
